From PubChem
MazF activator – activators of E. coli MazEF toxin-antitoxin RNase, primary screen, biochemical, fluorescence, uHTS; FAM/BHQ RNA-DNA oligo cleavage fluorescence, 5 h; activation, % at 20 µM; hit rate 0.32% among 350,000; AID 504720, 2011; in the data active means activation above about 50%
Target sequence (P0AE70 whole entry, looked up): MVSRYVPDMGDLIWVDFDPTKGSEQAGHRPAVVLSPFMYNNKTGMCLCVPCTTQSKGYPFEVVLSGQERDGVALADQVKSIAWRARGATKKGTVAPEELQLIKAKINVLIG
Autofluor counter – compound fluorescence in toxin protease inhibitor counterscreen | fluorescence intensity (no concentration beside the values) | hit rate 3.1% among 360,000 | compound autofluorescence counterscreen, microsphere flow cytometry; stronger effect = higher value; in the data active means fluorescence intensity above about 16000; inconclusive means no clear call, values can overlap the other calls
BoNT A protease – BoNT/A light chain protease inhibitors, primary screen, biochemical, flow cytometry, MLPCN library; multiplex microsphere protease substrate cleavage; inhibition, % at 10 µM; hit rate 0.17% among 360,000; AID 588499, 2011; further: plate controls were buffer without enzyme for full effect and enzyme alone for no effect
BoNT F protease – BoNT/F light chain protease inhibitors, primary screen, biochemical, flow cytometry, MLPCN library; AID 588497, 2011; hit rate 0.22% among 360,000; inhibition, % at 10 µM; Botulinum neurotoxin type F light chain protease (Clostridium botulinum); Multiplex microsphere protease cleavage assay; in the data active means inhibition above about 35%, passing the limit was not always enough; inconclusive means no clear call, values can overlap the other calls; further: plate controls were buffer without enzyme for full effect and enzyme alone for no effect
Anthrax LF prot – Bacillus anthracis LF protease inhibitors, primary screen, biochemical, multiplex microsphere, MLPCN library; Lethal factor (Bacillus anthracis), P15917; multiplex microsphere protease cleavage assay; inhibition, % at 10 µM; hit rate 0.12% among 360,000; AID 588501, 2011; further: plate controls were buffer without enzyme for full effect and enzyme alone for no effect
The depositor's hits bear a star; u = inconclusive; x = not tested or not shown. Shown are actives, neighbours in structure and some others; about 3.7% of the full set was active somewhere. Unless noted, no stated cut-off is given here; in the data, active means inhibition above about 30%; inconclusive means no clear call, values can overlap the other calls; inactive means below that.

SMILES | MazF activator | Autofluor counter | BoNT A protease | BoNT F protease | Anthrax LF prot
Cc1ccc(NC(=O)c2oc3ccccc3c2NC(=O)c2ccc3c(c2)OCO3)cc1 | -3.1 | 20506* | 4.8 | 4.2 | 0.4
Cc1cc(Br)ccc1NC(=O)C1CCN(C(=O)c2ccco2)CC1 | -4.8 | 4687 | 1.1 | -3.7 | -0.2
CCNc1nc(OC)nc(Oc2ccc(=O)n(-c3ccccc3)n2)n1 | 15.8 | 3471 | 1.2 | 10.8 | 1.9
O=C1C2CC=C(Cl)CC2C(=O)N1CCC[n+]1ccccc1 (stereo not given) | -7.4 | 19255* | u | 1.7 | -1.0
Cc1ccc(C(=O)C(OC(=O)CNS(=O)(=O)c2ccccc2)c2ccccc2)cc1 (stereo not given) | -1.3 | 19423* | u | 1.5 | -2.1
Cc1cc(C)n(-c2ccc(Oc3ccccc3)c(S(=O)(=O)O)c2)n1 | 5.6 | 2622 | -0.5 | -7.7 | -2.7
CCN1CCc2ccccc2C1 | 1.5 | 5888 | -1.1 | -13.6 | -8.8
CN1CC(c2ccc(C#N)cc2)C2(COc3ccccc3C2=O)C12C(=O)Nc1ccccc12 (stereo not given) | 3.9 | 19424* | 5.5 | 8.4 | -7.3
Cc1cc(C)c2[nH]c(=O)c(C(c3nnnn3CC3CCCO3)N3CCCC(C)C3)cc2c1 (stereo not given) | 15.1 | 11124 | -0.5 | 8.7 | -9.0
N#Cc1ccsc1NC(=O)c1ccc2ncsc2c1 | -12.9 | 3982 | 0.3 | 1.0 | -11.0
CCc1ccccc1NC(=S)N1N=CCC1c1ccccc1 (stereo not given) | 5.0 | 2207 | 0.1 | -2.6 | 0.0
Cc1cc(Cl)ccc1OCCCC(=O)N1CCN(C(=O)c2ccco2)CC1 | -4.9 | 21790* | 3.4 | 8.2 | -3.9
COc1ccc(NC(=O)CN2CCC(NC(=O)C3CCCCC3)CC2)cc1 | -9.5 | 23189* | -0.3 | -2.2 | -1.4
O=S(=O)(c1ccc(F)cc1)N(CCO)CC(O)Cn1c2ccccc2c2ccccc21 (stereo not given) | -4.0 | 16893* | -2.0 | -7.0 | -5.3
c1cncc(-c2nnc3sc(-c4ccco4)nn23)c1 | -5.6 | 10312 | -0.8 | 0.0 | 13.3
CCC(CC)NC(=O)COC(=O)c1ccc(NS(=O)(=O)c2ccc3c(c2)OCCO3)cc1 | -0.2 | 23057* | u | -5.9 | -5.3
O=c1[nH]c(SCc2ccccc2Cl)nc2c1CCC2 | 3.5 | 23543* | -2.7 | -1.8 | -2.2
CCOc1ccccc1C(=O)NCC(=O)N(C)Cc1cccnc1 | -0.1 | 4100 | 1.6 | 9.8 | -2.2
CC(C)OCCCNC(=O)c1ccc(Br)cc1 | 7.8 | 15661 | 2.1 | 2.9 | 2.2
COC(=O)c1c(NC(=O)CS(=O)(=O)c2ccccc2)sc(C)c1C | -10.8 | 5931 | -0.8 | 3.7 | 0.1
Cc1cccc(OC(=O)CN2C(=O)C3C4CCC(C4)C3C2=O)c1C (stereo not given) | -2.7 | 23771* | 0.6 | -2.6 | -0.2
CCN(CC)C(=O)c1cnn(-c2ccccc2)c1NC(=O)c1ccccc1F | 2.9 | 20443* | 6.2 | 7.3 | -4.0
O=C1CCCC(=O)N1CCCCCCN1C(=O)CCCC1=O | 1.9 | 3442 | 0.7 | 3.4 | -0.2
CCCn1c2c(c(O)c(C(=O)Nc3ncccc3C)c1=O)CCCC2 | 4.0 | 22788* | 0.4 | 2.5 | -2.3
Cc1cc(Cl)ccc1OCC(=O)NNC(=O)c1ccc(=O)[nH]c1 | 0.5 | 3658 | -0.1 | -3.0 | 1.9
SMILES | MazF activator | Autofluor counter | BoNT A protease | BoNT F protease | Anthrax LF prot
C=C(C)c1ccc(C(C)(C)NC(=O)NCc2ccco2)cc1 | 9.6 | 2224 | -0.2 | -11.4 | -2.9
COc1ccc(-c2cc(C(=O)N3CCc4ccccc4C3)no2)cc1OC | 4.5 | 21095* | -1.3 | -3.8 | -5.1
O=C(CCCN1C(=O)c2ccccc2C1=O)N1CCC(c2ccccc2)C1 (stereo not given) | 2.5 | 20922* | -3.5 | -5.1 | 1.7
C=CCC(=O)OCCCCCCOc1ccc(C(=O)O)cc1 | 2.6 | 4205 | 0.3 | -8.7 | 1.1
CCOCCCNCc1cn(-c2ccc(F)cc2F)nc1-c1ccccc1C | 0.2 | 4215 | -1.0 | -7.2 | -7.2
Cc1ccc(C(C)NC(=O)c2cccs2)cc1C (stereo not given) | 13.7 | 4401 | -3.0 | u | -2.9
